# Measured values published in ChEMBL document CHEMBL4513216, “Probing the Open Global Health Chemical Diversity Library for Multistage-Active Starting Points for Next-Generation Antimalarials” (ACS Infect Dis, 2020).
# The campaign covered roughly 69,000 compounds. About 8,600 (12%) showed an effect of 50% or more. The sample holds strong results, similar compounds and a random draw of the others, so the mix is not that of the screen.
# Tested on: Plasmodium berghei
# Test: Screen against P. berghei liver stage (PbLuc), transformed with Luciferase, at 10uM
# Format: functional, HepG2
# Settings: tested at 10 uM
row,SMILES,INHIBITION
1,Cn1cc(CN2C[C@@H]3CCCO[C@@H]3[C@H](NC(=O)CC3CC3)C2)cn1,11.4%
2,CCOc1cccc(CNc2cncc(-n3cccn3)n2)c1,31.6%
3,CS(=O)(=O)CCCN(CCc1cccc(F)c1)C1CC1,-22.3%
4,O=C(c1cccs1)N1CCOCC2(C1)CN(c1ccccc1)C(=O)CO2 (stereo unspecified),-8.28%
5,CN(Cc1cnccn1)C(=O)c1ccnc(OC2CCC2)c1,36.3%
6,CC1CN(C)CCN1C(=O)c1ccn(-c2cccc(F)c2)n1 (stereo unspecified),51.1%
7,COc1cccc(CNC(=O)CCOc2ccccc2C)c1,2.43%
8,CC(NC(=O)C1CC1)c1cc(O)nc(-c2cccnc2)n1 (stereo unspecified),10.3035%
9,CN(C)c1cc(C(F)(F)F)cc(-c2ccc(C(=O)O)cc2)n1,26.9%
10,N#Cc1ccc(F)c(CNC(=O)NCCC(=O)NC2CCCC2)c1,22.5%
11,O=C(NCc1cccnc1)N1CCc2ncnc(NC3CC3)c2CC1,4.98%
12,c1ccc(CNc2ncc(CN3CC[C@@H]4CC[C@H](C3)N4)cn2)cc1,30.3%
13,CN(C)CC1CSCCCN1C(=O)c1ccsc1 (stereo unspecified),-26.3%
14,O=C(Cc1ccc(F)cc1)NCc1ccc(C(=O)O)o1,1.62%
15,c1cc(-c2cnc(NC3CC3)nc2[C@H]2CCCO2)ccn1,-12.3%
16,FC1(F)CCN(Cc2ccccn2)CC12CCN(c1cccnc1)C2 (stereo unspecified),85.9%
17,COc1c(C2CCCN2C(=O)c2ccc(C#N)cc2)c(C)nn1C (stereo unspecified),7.67%
18,COCCCn1ccc(NS(=O)(=O)c2cc(C)c(F)cc2F)n1,-15.3%
19,Cc1noc(NC(=O)c2ccccc2)n1,-10.6%
20,Cc1ccc(N2CCc3sc(C(=O)NCCN4CCCC4)cc32)nn1,-15.2%
21,CC1=Nc2c(c(=O)[nH]n2C(C)C)C(c2ccsc2)S1 (stereo unspecified),30%
22,O=C(NCc1cncc2c1CCN(Cc1ccoc1)C2)C1CC1,5.96%
23,Cc1cccc(C2CC(=O)Nc3c2c(=O)[nH]n3C(C)C)c1 (stereo unspecified),71.3%
24,CCC(Nc1ccc(Oc2cccc(C#N)c2)cc1)C(N)=O (stereo unspecified),39.7%
25,COCC1CCN(C(=O)c2cn(Cc3ccccc3C(F)(F)F)nn2)C1 (stereo unspecified),-49.3%
26,Cn1cnnc1CN1CCC2(CCC(=O)N(Cc3ccccn3)C2)CC1,-42.2%

row,SMILES,INHIBITION
1,CC(C)Nc1nc2c(c(NC3CC3)n1)CCN(Cc1nccn1C)CC2,60.3%
2,CNC(=O)CN(C)C(=O)c1cc(Cl)c(I)cc1OC,45.2%
3,CC(=O)Cc1c(C)nn(-c2cncc(N)c2)c1C,11.5%
4,CN1CCC(N(C)C[C@H]2CC[C@@H](Cc3ccc4c(cnn4C)c3)O2)CC1,14.9%
5,NC(=O)C1CCN(C(=O)CCn2c(C(F)(F)F)cc3cccnc32)CC1,1.5%
6,Cc1cnn(CC2CCCN2C(=O)CCc2c(C)noc2Cl)c1 (stereo unspecified),0%
7,O=C(c1cc2c([nH]c1=O)CCC2)N1CCCC1c1ccccc1 (stereo unspecified),-19.7%
8,CC(C)c1nsc(N2CCS(=O)(=O)CC2)n1,-16.3%
9,CCCn1cc(C(=O)N2CCCC2(C)c2nc(C)cc(C)n2)cn1 (stereo unspecified),-3.02%
10,O=C(Cc1ccc2c(c1)CCC2)N1CCN(c2cnccn2)CC1,-46.4%
11,O=C(C(c1ccccc1)S(=O)(=O)c1ccccn1)N1CCCC1 (stereo unspecified),14.2%
12,N#CCCN(CCC#N)C(=O)c1cccc(N2CCNC2=O)c1,46.1%
13,Cc1cc(=O)[nH]c(-n2nc(C)c(CCC(=O)Nc3nc(C)cs3)c2C)n1,68.2%
14,CCN(CC)C(=O)CSc1nc2cc(C)nc-2c(O)n1Cc1ccco1,26.7%
15,CC(C)CNC(=O)CNC(=O)Nc1cccc(Cl)c1-n1cccn1,-29.2%
16,Cn1cc(-c2c(C#N)c(N)nc3c2CCc2[nH]ccc2-3)cn1,60.1%
17,O=C(NCCCOc1cccnc1)c1cn(Cc2ccccc2F)nn1,12.9%
18,Cc1nc(C2CCCN(C(=O)c3ccoc3)C2)no1 (stereo unspecified),11.6%
19,Cc1nn(CCC(=O)N2CCN(Cc3cnn(C)c3C)CC2)c(C)c1Br,43.4%
20,CCC[C@@H]1CN(Cc2cc(C#N)n(C)c2C)C[C@H]1NS(C)(=O)=O,64.4%
21,CC(C)(C)n1ncc2c1NC(=O)CC2c1cccc(F)c1 (stereo unspecified),89.4%
22,CCc1ccc2c(c1)C(CCNC(=O)c1sccc1C)C(=O)N2 (stereo unspecified),61.9%
23,CC(CN1CCC(CCO)CC1)n1cnc2ccccc21 (stereo unspecified),-0.217%
24,CCC(C(=O)N1CCN(S(=O)(=O)N2CCCC2)CC1)n1cccn1 (stereo unspecified),13%
25,Cc1cc(C(=O)N2CCC3(CC2)COCCN(c2cccnc2)C3)[nH]n1,24.6%
26,O=C(c1ccc[nH]1)N1Cc2nccn2CC(Cn2ncccc2=O)C1 (stereo unspecified),-87.3%

row,SMILES,INHIBITION
1,CC(CNC(=O)c1cnc[nH]1)Oc1ccccc1Br (stereo unspecified),57.2%
2,CCCNC(=O)c1cc2c(s1)CCN2C(=O)c1ccccc1,-27%
3,CCN(c1cccc(F)c1)S(=O)(=O)c1cc(C(=O)O)cc2c1CCC2,38.6%
4,Cc1cnc(N2CCCOC(CN3CCCCC3)C2)nc1 (stereo unspecified),34.1%
5,COc1ccc(NC(=O)N2CCN(CCSc3ccccc3)CC2)cc1,-28.15%
6,CC1=C(C(N)=O)C(c2cn(C)nc2C)N2C(=O)CSC2=N1 (stereo unspecified),-20.5%
7,COc1ccccc1OCCCN1CCNC1=O,12.9%
8,Cc1nc(N2CC[C@@H](c3ccc4ccccc4c3)[C@H](O)C2)no1,31.2%
9,Cc1cc(C)n(C2CN(CC(=O)NC(C3CC3)C3CC3)C2)n1,17.4%
10,CCOc1ncccc1NC(=O)NCC(C)O (stereo unspecified),-1.14%
11,COc1ccc(NC(=O)C2OC(c3cccs3)=NN2C(C)=O)cc1OC (stereo unspecified),14.5%
12,CN(Cc1cc(Br)cs1)Cc1nnsc1Cl,46.3%
13,CC1c2ncc(COCc3ccccn3)n2CCN1C1CCCC1 (stereo unspecified),37.8%
14,Cc1cnn(CC2CCCCN2C(=O)c2ccccc2-n2cccn2)c1 (stereo unspecified),38.8%
15,CN(C)CCCC(=O)NC1CC(C)(C)Cc2nc(C(C)(C)C)ncc21 (stereo unspecified),22%
16,O=C1CCC(C(=O)N2CCOC(Cc3ccc(F)cc3)C2)=NN1 (stereo unspecified),-11.6%
17,CC(C)n1cnc2c1C(C(=O)NCCO)N(Cc1ccccc1)CC2 (stereo unspecified),-18.4%
18,CC(C)COc1cncc(N(C)C2CCN(c3ncccn3)CC2)n1,21.2%
19,CNc1c(NCc2ccco2)c(=O)c1=O,33.5%
20,Cc1noc(CNc2cc3c(cc2Cl)NC(=O)CO3)n1,3.13%
21,CCC(CNC(=O)c1cncc(Br)c1)N1CCc2ccccc2C1 (stereo unspecified),66.3%
22,CN(Cc1cccc2ncccc12)C(=O)CCC(F)(F)F,19.7%
23,COC(=O)N1CCc2ccccc2C1C(=O)NCc1nc(C)no1 (stereo unspecified),43.4%
24,Cc1cncc(C(=O)N2C[C@H]3CCC[C@@]3(COc3ccccn3)C2)c1,24.5%
25,Brc1cc(CNCc2nnc3n2CCC3)cs1,13.9%
26,CC(C)(C)c1cn(C2CCN(C(=O)c3cnccn3)CC2)nn1,61.1%

row,SMILES,INHIBITION
1,Cc1c(C(N)=O)sc2nc(C(F)(F)F)ccc12,54.5%
2,Cc1cncc(C(=O)N2CCCC(O)(CN3CCCC3)C2)c1 (stereo unspecified),4.13%
3,CC(C)(C)c1ncc(C(=O)NCCNC(=O)Cc2ccccc2)s1,45.7%
4,CC(=O)NCc1ccc(C(=O)N2CCCC2c2c(C)nn(C)c2C)o1 (stereo unspecified),-55.4%
5,CC(NC(=O)NCc1cccnc1N(C)C)c1ccc(F)cc1 (stereo unspecified),-12.1%
6,COCCNC(=O)[C@H]1C[C@@H]2CCN(Cc3ccoc3)C[C@H]2O1,30.1%
7,Cc1cnc(C(=O)N2CCCC(c3c(C)c(=O)nc4n3CCC4)C2)cn1 (stereo unspecified),-17.7%
8,Cc1noc(C)c1CN1CCN(c2ccnc(-c3ccccc3)n2)CC1,62.5%
9,Cc1cc(C(=O)N2C[C@@H](C(=O)O)[C@H](C(C)C)C2)cs1,46.1%
10,CCCN(CCOC)C(=O)c1cc(Cn2c(C)nc3ccccc32)[nH]n1,65.7%
11,c1ccc(CN2CCCn3nnc(COc4ccccn4)c3C2)nc1,24.9%
12,CC(C)c1nnc2n1CC(CNCc1nc3ccccc3s1)CC2 (stereo unspecified),43.3%
13,O=C1CC2(CCN(C(=O)c3ccccn3)CC2)Oc2c(Cl)cc(Cl)cc21,4.57%
14,CCc1nc(CNc2nc3c(s2)c(C)nn3C)cs1,63.1%
15,Cc1ccc(N[C@@H]2CN(Cc3cc(C)on3)C[C@@H]3CCCO[C@@H]32)nn1,-24.1%
16,CCc1ncc2c(n1)CN(CC(=O)Nc1ccc(Cl)cn1)CC2,67.2%
17,c1cc(-c2ccc3c(c2)C2(CC3)CCN(c3nncs3)CC2)ccn1,15.4%
18,CCCC1COCCN1Cc1ccc(C(=O)O)cc1 (stereo unspecified),19.8%
19,CCS(=O)(=O)N1Cc2[nH]nc(COCc3cccnc3)c2C1,58.3%
20,Cn1cccc1C(=O)NCc1cnc2n1CCN(CC1CC1)C2,-13%
21,Cc1nc(CN2CCc3c(nc(C4CC4)n3C)C2)nc2ccccc12,74.1%
22,Cc1ccc(C(=O)NC2CCN(C)CC2)cc1N(C)S(C)(=O)=O,34.2%
23,CCC(CNS(=O)(=O)c1cccc(C(=O)OC)c1)N1CCCC1 (stereo unspecified),-39.2%
